From PubChem BioAssay
In the library only some 11% were active in any assay of this set; here they are far more common.
Luciferase inh = blocks purified firefly luciferase enzyme activity; P08659; purified P. pyralis luciferase, luminescence, biochemical; Potency, µM (highest dose often 115 µM), hits mostly inhibitors; 76,000 compounds, 2.5% hits; AID 1347043; note: nearly all actives have a fitted effect of over 65% in size
Target sequence (P08659 whole entry, looked up): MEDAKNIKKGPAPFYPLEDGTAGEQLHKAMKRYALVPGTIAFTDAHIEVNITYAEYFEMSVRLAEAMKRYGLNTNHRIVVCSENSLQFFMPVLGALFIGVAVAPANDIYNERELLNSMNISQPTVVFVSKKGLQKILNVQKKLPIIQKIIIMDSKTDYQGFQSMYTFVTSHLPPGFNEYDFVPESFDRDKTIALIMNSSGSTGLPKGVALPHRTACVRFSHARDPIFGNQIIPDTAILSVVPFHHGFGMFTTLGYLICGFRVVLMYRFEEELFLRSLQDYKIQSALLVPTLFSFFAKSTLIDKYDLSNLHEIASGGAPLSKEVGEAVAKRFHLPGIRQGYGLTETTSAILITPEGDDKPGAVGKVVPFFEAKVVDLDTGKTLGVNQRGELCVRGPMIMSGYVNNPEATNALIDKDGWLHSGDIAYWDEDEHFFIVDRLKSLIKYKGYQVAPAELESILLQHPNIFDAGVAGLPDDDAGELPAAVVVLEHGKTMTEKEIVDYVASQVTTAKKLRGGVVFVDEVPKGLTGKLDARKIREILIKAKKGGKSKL
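Purified P. pyralis luciferase (10nM final) in 50mM Tris acetate pH 7.5, 10mM Mg acetate, 0.01% Tween-20, 0.05% BSA with 10uM D-luciferin and 10uM ATP. Compounds titrated qHTS. Luminescence imaged on CCD.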
3T3 cytotox = NIH 3T3 cell cytotoxicity; NIH 3T3 viability, CellTiter-Glo ATP luminescence, 48-72 h; Potency, µM (series often up to 96.7 µM), usual class: inhibitors; 94,000 compounds, 4.3% hits; note: nearly all actives have a fitted effect of over 55% in size
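NIH 3T3 cells at 400 cells/well received 23 nL of compound by pintool and were incubated 48 or 72 h at 37 °C. Viability was read as ATP-coupled CellTiter-Glo luminescence.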
hNpr1 antagonist = antagonists of human natriuretic peptide receptor Npr1; 76,000 compounds, 1.6% hits; Potency, µM (doses to about 46.3 µM), actives largely listed as inhibitors; HEK293 hNpr1 GloSensor cGMP, ANP-stimulated luminescence; P16066; calls by dose curve; note: nearly all actives have a fitted effect of over 60% in size
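Compound pre-incubated 30 min at room temperature on GloSensor-loaded HEK293 cells stably carrying hNpr1 and the pGS-40F cGMP biosensor. Stimulation uses hNppA at 0.1 nM final; luminescence is taken at baseline and 20 min post-agonist.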
HEK293 tox = cytotoxic compounds in HEK 293 cells; HEK 293 viability, ATP luminescence (CellTiter-Glo), 48-72 h; Potency, µM (series often up to 115 µM), usual class: inhibitors; 94,000 compounds, 6.6% hits; AID 1345083; note: nearly all actives have a fitted effect of over 60% in size
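CellTiter-Glo luminescence (cellular ATP) was read after 48 or 72 hr of compound exposure at 37 degree Celsius. Cells were HEK 293 plated at 250 cells/well.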
Of the large screens only hits and unclear results are named; the others gave an inactive call. Unless noted, calls come from the whole dose curve; as a rule, active = well fitted curve in the direction sought with a large enough effect; inconclusive = small, poorly fitted or top-dose-only effect, or another doubt; inactive = no such curve, though single readings can be large; an effect the other way counts as inactive or inconclusive.

OC[C@@H]1CN(Cc2ccc(F)cc2)C[C@H]1c1nc(-c2ccncc2)no1	Luciferase inh inconclusive, 3T3 cytotox inconclusive, hNpr1 antagonist 14µM, HEK293 tox inconclusive
Cn1ncc2c(C(=O)CCc3ccc(F)cc3)cc(-c3ccc(Cl)cc3Cl)nc21	3T3 cytotox 32µM, HEK293 tox 35µM (no result: Luciferase inh, hNpr1 antagonist)
COc1ccc(-c2cc(C[C@H]3CNCC[C@H]3CC(=O)NCc3ccccc3OC)no2)cc1	3T3 cytotox 71µM, HEK293 tox inconclusive
COc1cccc(-c2cc3c(=O)n(CCNC(=O)c4cc(F)cc(F)c4)ccn3n2)c1	3T3 cytotox inconclusive, HEK293 tox inconclusive
O=C(N[C@H]1CO[C@H]2[C@@H]1OC[C@@H]2n1cc(CC2CCCCC2)nn1)C1CC1	3T3 cytotox 31.6µM
CNC(=O)c1cc(C2CC2)nc2onc(C3CCCN(C(=O)c4ccccc4C)C3)c12 (stereo unspecified)	none (no result: Luciferase inh, hNpr1 antagonist)
O=C(N[C@H]1CO[C@H]2[C@@H]1OC[C@@H]2n1nnnc1-c1ccc2c(c1)OCO2)c1ccccc1	3T3 cytotox inconclusive, hNpr1 antagonist inconclusive, HEK293 tox 79µM
COCCNc1cc(-c2cccc(C(F)(F)F)c2)nc2c(C)noc12	3T3 cytotox inconclusive, HEK293 tox 89µM
CN(C)CCCC(=O)N1Cc2ccccc2CC2(CCCCN2Cc2ccccc2)C1 (stereo unspecified)	3T3 cytotox inconclusive, HEK293 tox 79µM (no result: Luciferase inh, hNpr1 antagonist)
Cc1oc2c(c1C(=O)N1CCCCCC1)CN(Cc1cccc(F)c1)CC2	3T3 cytotox inconclusive, HEK293 tox inconclusive
CS(=O)(=O)c1ccc(O[C@H]2COCCN(Cc3ccc(-c4ccccc4)cc3)C2)cc1	3T3 cytotox inconclusive, hNpr1 antagonist inconclusive, HEK293 tox 25µM
O=C([C@H]1O[C@H](CCN2CCOCC2)CC[C@@H]1O)N1CCN(c2ccccc2)CC1	none
O=S(=O)(c1cccc(F)c1)N1CCC(OC2CCN(Cc3ccccc3)CC2)CC1	none
Cc1cc(Cn2cc3c4c(cccc42)[C@H](CC(C)C)N[C@H](C(=O)NCc2ccc(C)o2)C3)no1	3T3 cytotox inconclusive, HEK293 tox 32µM
Cn1nc(C2CCN(C(=O)c3ccc4ccccc4n3)CC2)n(-c2ccccc2)c1=O	3T3 cytotox inconclusive (no result: Luciferase inh, hNpr1 antagonist)
O=C(Nc1cccc(-c2nnc3n2CCCC3)c1)c1ccc(F)cc1	3T3 cytotox inconclusive
Cc1cccc(C(=O)N2C(C(=O)NCc3ccc4c(c3)OCO4)COC23CCC(C)CC3)c1 (stereo unspecified)	3T3 cytotox inconclusive, HEK293 tox inconclusive
COCCCNC(=O)N1CCC(N2C(=O)C3(CCCC3)C2c2ccccc2)CC1 (stereo unspecified)	none (no result: Luciferase inh, hNpr1 antagonist)
CCc1nc2c(c(-c3ccc(Cl)cc3)n1)CCN([S+](=O)([O-])c1ccccc1)CC2	3T3 cytotox inconclusive, HEK293 tox 35µM
Fc1ccc(C2Cn3cnc(-c4nc(-c5ccc6c(c5)OCO6)no4)c3CO2)cc1 (stereo unspecified)	Luciferase inh inconclusive, 3T3 cytotox 25µM, HEK293 tox inconclusive
COc1ccccc1-c1cccc(CN2CCC(NC(=O)c3ccc(C(F)(F)F)cc3)CC2)c1	3T3 cytotox 25.1µM, HEK293 tox 22.4µM (no result: Luciferase inh, hNpr1 antagonist)
O[C@@H]1C[C@@H](c2nc(-c3ccc4c(c3)OCO4)no2)N(Cc2ccccn2)C1	Luciferase inh 44.7µM, HEK293 tox inconclusive
Cc1cc(Cl)ccc1-c1cccc(CN)c1	3T3 cytotox 32µM, HEK293 tox 40µM (no result: Luciferase inh, hNpr1 antagonist)
O=C(NCCN1CCOCC1)c1cn2cc(-c3ccc(C(F)(F)F)cc3)sc2n1	none (no result: Luciferase inh, hNpr1 antagonist)
O=C(COc1ccccc1)Nc1ccc([C@@H](O)[C@H]2COCC(=O)N2CCCc2ccccc2)cc1	3T3 cytotox inconclusive, HEK293 tox 79µM
Cc1oc(C(O)c2ccccc2F)nc1C(=O)Nc1ccc2[nH]ccc2c1 (stereo unspecified)	Luciferase inh 63µM, 3T3 cytotox inconclusive, HEK293 tox 100µM
CCn1cc(S(=O)(=O)N2CC(c3nc(CCN(C)C(=O)C4CC4)no3)C2)cn1	none (no result: Luciferase inh, hNpr1 antagonist)
COc1ccc(C2(C(=O)NC(C)CCc3ccccc3)CCOCC2)cc1 (stereo unspecified)	3T3 cytotox inconclusive (no result: Luciferase inh, hNpr1 antagonist)
O=C(NCCc1ccccc1F)C1CCc2nnc(CN[S+](=O)([O-])c3ccccc3Cl)n21 (stereo unspecified)	none (no result: Luciferase inh, hNpr1 antagonist)
CN1CCCCCC(O)c2cc(C(=O)N3CCOCC3)ccc21 (stereo unspecified)	3T3 cytotox inconclusive
COc1cccc(C(=O)N2CCCC3(C2)NC(=O)N(Cc2ccc(C)cc2)C3=O)c1 (stereo unspecified)	none
COc1ccc(C(=O)N2CCC3(CC2)COc2ccccc2C(=O)N3)cc1	none
CCN1C(=O)C2CC3(CCN(Cc4ccc5[nH]ccc5c4)CC3)CN2C1=O (stereo unspecified)	none
COc1ccc(Nc2cc3c(cn2)CN(Cc2ccncc2)CCN3)cn1	HEK293 tox inconclusive
Cc1cccc(OCC(=O)N2CCC(c3n[nH]c(=O)n3-c3ccccc3)CC2)c1	3T3 cytotox 7.1µM
Oc1ccccc1CN1CCOC[C@H]1c1ncc(-c2ccc(F)cc2)[nH]1	HEK293 tox inconclusive
Cc1nc(N2CCCCC2)n(CC(=O)Nc2ccc(F)cc2)c(=O)c1C	3T3 cytotox inconclusive, HEK293 tox inconclusive
COc1ccc(-c2cccc(C(=O)N3CCC(NC(=O)c4ccccc4C)CC3)c2)nn1	HEK293 tox inconclusive (no result: Luciferase inh, hNpr1 antagonist)
COc1ccc(Cn2c(=O)c(C(=O)N3CCN(C(=O)c4ccc(F)cc4)CC3)nc3cccnc32)cc1	3T3 cytotox inconclusive (no result: Luciferase inh, hNpr1 antagonist)
O=C(COc1ccc(-n2cnnn2)cc1)N1CCCC2(CCOC2)C1 (stereo unspecified)	none
COc1ccc(CNC[C@H]2Cn3cc(-c4ccccc4)nc3CO2)cc1	3T3 cytotox inconclusive, HEK293 tox inconclusive
Cc1noc(C)c1C(=O)N1Cc2ccccc2CC2(CCN(C)C2)C1 (stereo unspecified)	3T3 cytotox 79µM, HEK293 tox 79µM (no result: Luciferase inh, hNpr1 antagonist)
COc1ccc(-c2cc(C[C@H]3CNCC[C@H]3CC(=O)N(C)Cc3ccccc3)no2)cc1	3T3 cytotox 35µM, HEK293 tox 32µM
CC1=NS(=O)(=O)N(C)C=C1C(=O)OCc1nc(C2CC2)no1	none
COc1ccc(CNC(=O)C2CCN(Cc3ccccc3-c3ccccc3F)CC2)cc1	3T3 cytotox inconclusive, HEK293 tox 44.7µM (no result: Luciferase inh, hNpr1 antagonist)
CN(C)CCN(C)C(=O)c1ccc(-c2ncc3cnc(-c4cccc(F)c4)cn23)cc1	3T3 cytotox 45µM, HEK293 tox 50µM
O=C(c1ccc(F)cc1)N1CCC(Cc2nc(-c3cnccn3)no2)CC1	3T3 cytotox inconclusive, HEK293 tox inconclusive
COc1ccc(-c2ccccc2C(=O)NCC2CC2)nn1	none (no result: Luciferase inh, hNpr1 antagonist)
Cc1cc(C)n(CCc2c(-c3ccccc3)ncn2CCCc2cccnc2)n1	3T3 cytotox 50µM
CC(C)CNc1ccc2c(n1)C(C)(C(=O)NC1CCOCC1)CN(Cc1ccccc1)C2 (stereo unspecified)	3T3 cytotox inconclusive, HEK293 tox 79µM
O=C(NCCN1CCOCC1)[C@H]1C[C@@H](O)[C@H](O)[C@@H]2N=C(Nc3ccc(-n4cccn4)cc3)S[C@@H]21	Luciferase inh 35µM
O=C(CCC[C@H]1NC[C@@H]2C[C@H]1CN(Cc1ccccc1)C2)Nc1cccc(F)c1	3T3 cytotox inconclusive, HEK293 tox inconclusive
O=C(NCc1cccnc1Oc1ccc(F)cc1F)c1cc(C2CC2)[nH]n1	3T3 cytotox inconclusive, HEK293 tox 8.91µM
COCc1ccc2c(c1)c(OC(C)(C)C(=O)N1CCN(C)CC1)nn2CCC(C)C	HEK293 tox inconclusive
Cc1ccc(S(=O)(=O)N2CCC(OC3CCN(Cc4ccccc4)CC3)CC2)cc1C	3T3 cytotox 35µM, HEK293 tox inconclusive
